Source: PubChem BioAssay (National Center for Advancing Translational Sciences (NCATS))
This excerpt belongs to a sample that is enriched for hits.
HT1080-NT tox – qHTS for induction of synthetic lethality in tumor cells producing 2HG: qHTS for the HT-1080-NT fibrosarcoma cell line; HT-1080-NT fibrosarcoma viability, CellTiter-Glo ATP luminescence, 48 h; Potency, µM (series often up to 46.1 µM), for the others: top-dose activity, negative = less viability, actives largely listed as cytotoxic; actives 1.6% (n = 360,000);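 also: NT is the 2HG producing partner of a matched IDH1 knockdown line; potency is read from the fitted curve at half-maximal effect; 0% = DMSO-treated cells and -100% = media-only wells without cells; nearly all actives have a fitted effect of over 55% in size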
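A 48-hour cytotoxicity screen used HT-1080-NT cells plated 2 hours before compound delivery. ATP-based CellTiter-Glo luminescence measured viability, normalized to DMSO and no-cell controls.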
ALOX12 inh – Primary qHTS assay for inhibitors of human arachidonate 12S-lipoxygenase (ALOX12): Round 2 | Potency, µM (doses to about 108 µM), inactives show top-dose activity change, negative = inhibition, hits mostly inhibitors | actives 1.1% (n = 580,000) | purified 12hLO, xylenol orange hydroperoxide absorbance; also: potency is read from the fitted curve at half-maximal effect
Target sequence (P18054 whole entry, looked up): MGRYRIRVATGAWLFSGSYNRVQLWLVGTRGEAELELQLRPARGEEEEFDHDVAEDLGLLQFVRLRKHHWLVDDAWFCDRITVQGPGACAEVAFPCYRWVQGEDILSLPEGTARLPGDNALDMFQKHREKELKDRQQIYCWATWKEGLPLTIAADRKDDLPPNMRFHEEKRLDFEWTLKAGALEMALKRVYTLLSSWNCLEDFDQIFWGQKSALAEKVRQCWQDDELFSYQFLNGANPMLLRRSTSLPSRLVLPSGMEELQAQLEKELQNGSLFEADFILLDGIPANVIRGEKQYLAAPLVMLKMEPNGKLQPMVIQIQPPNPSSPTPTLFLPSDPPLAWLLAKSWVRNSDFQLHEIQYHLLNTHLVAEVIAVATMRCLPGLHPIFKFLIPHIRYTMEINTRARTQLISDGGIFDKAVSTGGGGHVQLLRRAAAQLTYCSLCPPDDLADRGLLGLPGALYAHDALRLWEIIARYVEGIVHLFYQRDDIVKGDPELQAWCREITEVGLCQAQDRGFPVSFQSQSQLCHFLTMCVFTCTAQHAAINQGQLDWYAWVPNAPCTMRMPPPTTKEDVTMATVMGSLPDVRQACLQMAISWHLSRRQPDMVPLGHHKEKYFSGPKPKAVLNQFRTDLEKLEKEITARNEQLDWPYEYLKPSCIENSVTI
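Hydroperoxide product was detected by ferrous iron/xylenol orange as the 573 to 405 nm absorbance ratio. Arachidonic acid at 40 uM (final) was turned over for 30 min at room temperature by 150 nM human 12hLO, pH 7.0 Hepes buffer, after 15 min compound preincubation.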
TDP1 cell noCPT – qHTS for Inhibitors of human tyrosyl-DNA phosphodiesterase 1 (TDP1): qHTS in cells in absence of CPT | DT40 Tdp1-/- hTDP1 cells, no CPT, ATP luminescence, 48 h | Potency, µM (highest dose often 46.2 µM), without a hit: at the top dose activity change, negative = growth inhibition, actives largely listed as inhibitors | actives 15% (n = 420,000) | AID 686978, 2013; also: potency is read from the fitted curve at half-maximal effect; nearly all actives have a fitted effect of over 55% in size
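Cells were dispensed at 400 per well, compounds added by pin tool, plates incubated ≥48 hr at 37 °C, then CellTiter-Glo added for 30 min at room temperature before luminescence reading. Line: DT40 Tdp1-/- complemented with hTDP1; camptothecin omitted.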
DT40 TDP1 CPT – qHTS for Inhibitors of human tyrosyl-DNA phosphodiesterase 1 (TDP1): qHTS in cells in presence of CPT | chicken DT40 Tdp1-/-;hTDP1 cells + 20 nM CPT, ATP luminescence, 48 h | Potency, µM (series often up to 46.2 µM), for inactives: at the highest dose activity change, negative = growth inhibition, most hits filed as inhibitors | actives 12% (n = 420,000) | AID 686979, 2013; also: potency is read from the fitted curve at half-maximal effect; nearly all actives have a fitted effect of over 55% in size
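Chicken DT40 Tdp1-/- cells stably complemented with human TDP1 were seeded at 400 cells/well in medium containing 20 nM camptothecin, exposed to pin-transferred compounds, and grown at 37 °C for at least 48 hr. Viability was read as ATP luminescence.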
HT1080 IDH1KD tx – qHTS for induction of synthetic lethality in tumor cells producing 2HG: qHTS for the HT-1080-IDH1KD cell line; HT-1080 IDH1 knockdown viability, ATP luminescence, 48 h; Potency, µM (highest dose often 46.1 µM), for the others: top-dose activity, negative = toxicity, actives largely listed as cytotoxic; actives 2% (n = 360,000); AID 686971, 2013;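 also: potency is read from the fitted curve at half-maximal effect; 0% = DMSO wells and -100% = cell-free medium wells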
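Assay cells: HT-1080 with IDH1 knockdown, 750 per well, RPMI/5% FBS. Exposure: 48 h at 37 °C following 2 h pre-incubation. Read: CellTiter-Glo luminescence; fitted concentration-response, curve class assigned.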
IL1B secr inh – qHTS for Inhibitors of Inflammasome Signaling: IL-1-beta AlphaLISA Primary Screen. actives 4.7% (n = 360,000). activity change, % at 57.5 µM. AID 743279, 2014. THP-1 LPS/ATP IL-1B secretion, AlphaLISA, 16 h; stronger effect = lower value; in the data active = activity change below about -50%; inconclusive = mostly about -30% to -49%
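THP-1 cells pretreated 1 hr with compounds (up to 57.5 uM final), then stimulated with LPS (250 ng/mL final) plus ATP (1.25 mM final); secreted IL-1B measured by AlphaLISA after 16 hr, decreased signal indicating inhibition.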
Starred values were filed as active, the others as inactive; i = inactive; u = inconclusive; x = not tested or not shown; [ ] = remark or other dose. Unless noted, calls follow the shape of the dose curve; as a rule, active = well fitted curve in the direction sought with a large enough effect; inconclusive = small, poorly fitted or top-dose-only effect, or another doubt; inactive = no such curve, though single readings can be large; an effect the other way counts as inactive or inconclusive. Unless noted, % is scaled to controls: 0 for no effect and ±100 for the full control effect.

SMILES	HT1080-NT tox	ALOX12 inh	TDP1 cell noCPT	DT40 TDP1 CPT	HT1080 IDH1KD tx	IL1B secr inh
Nc1ncnc2c1ncn2[C@@H]1O[C@H](C(=O)N[C@H]2c3ccccc3C[C@H]2OC=O)[C@@H](O)[C@H]1O	13%	3%	-2%	-8%	14%	36
C[C@H](CO)N1C[C@H](C)[C@@H](CN(C)S(=O)(=O)c2ccccc2)Oc2c(NC(=O)Nc3ccccc3)cccc2C1=O	7%	-2%	-22%	-17%	5%	-7
COc1cc(CNC(=O)c2c(C)noc2-c2cc(OC)c(OC)c(OC)c2)cc(OC)c1	x	13%	x	x	x	x
Cc1ccc(NC(=O)C[n+]2ccn(C3=C([O-])c4ccccc4C3=O)c2)cc1	-9%	17%	-11%	14%	-15%	-3
CC[C@H](C)[C@H]1CNC(=S)N1CC1CCN(CCC23CC4CC(CC(C4)C2)C3)CC1	-2%	-14%	16µM*	u	2%	-63*
CC1CCN(c2nc3c(c(=O)n(C)c(=O)n3C)n2Cc2ccccc2)CC1	-14%	11%	u	-26%	-3%[9.24 µM]	-62*
COc1ccc(Cn2nc(C)n(N(C)c3ncc(C(F)(F)F)cc3Cl)c2=O)cc1	0%	u	9.2µM*	16µM*	-14%	4
CCC(=O)Nc1nc2ccc(S(C)(=O)=O)cc2s1	-25%	43%	-2%	-2%	-9%	54
COc1cccc(CNC(=O)Cn2c(=O)oc3cc(S(=O)(=O)N4CCC(C)CC4)ccc32)c1	x	-35%	5.2µM*	7.3µM*	x	x
CC1=NN(C(=O)c2ccccc2C)C(O)(c2ccc(Cl)cc2)C1 (configuration not stated)	-20%	7%	u	u	-27%	11
CCc1c(-c2ccccc2)nc2ccccc2c1C(=O)NC(C)c1ccccc1 (configuration not stated)	x	-26%	23µM*	u	x	x
COC(=O)[C@H](Cc1ccc(OC)cc1)NC(=O)[C@H]1CN(C(=O)c2cccnc2)CCN1C(=O)NC(C)C	x	24%	x	x	x	x
CC(C)CNC(=O)NC(=O)CN(C(C)C)C1CC1	x	-37%	x	x	x	x
N#C/C(=C\c1cccs1)C(=O)Nc1nccs1	10%	3%	2.9µM*	u	0%	2
OCc1nc2ccccc2n1CCCc1ccccc1	1%	-8%	u	16µM*	6%	9
COc1ccc(Cc2nc3ccc(C(=O)N4CCCC4)cc3o2)cc1OC	2%	-29%	21µM*	u	-9%	0
Nc1nc(=S)c2[nH]cnc2[nH]1	2.3µM*	u	1.8µM*	2.6µM*	1.3µM*	0
N#Cc1c(NC(=O)/C=C/c2ccco2)sc2c1CCCC2	0.58µM*	35µM*	0.41µM*	0.23µM*	u	2
O=C(NC1CCCC1)c1ccc2c(c1)OCCCO2	x	-46%	x	x	x	x
CC(c1ccccc1F)n1cc(C(=O)NCCc2ccco2)nn1 (configuration not stated)	-22%	-6%	18µM*	u	-9%	u
Cc1ccc(Cl)cc1Nc1nn2c(=O)c3ccc(C(=O)NC4CCCCC4)cc3nc2s1	x	-5%	-28%	-19%	x	x
COc1ccccc1/C=C/C(=O)OCC(=O)N1CCN(S(=O)(=O)c2ccc(C)cc2C)CC1	10%	-1%	u	u	5%	3
CCOc1ccc(NC(=O)C(=O)NCCN2CCN(S(=O)(=O)c3ccc(C)cc3)CC2)cc1	2%	-10%	9.2µM*	u	-12%	0
Cc1ccc(NC(=O)c2cc(C)n(-c3cccc(C)c3)c2C)cc1	-17%	-4%	21µM*	u	-30%	-66*
CC(C)Cc1nc2oc3c(NCc4cccnc4)ncnc3c2c2c1CCC2	2%	-18%	-11%	-25%	-15%	26
SMILES	HT1080-NT tox	ALOX12 inh	TDP1 cell noCPT	DT40 TDP1 CPT	HT1080 IDH1KD tx	IL1B secr inh
Cn1c(=O)c2c(nc(NC3CCCCC3)n2Cc2ccccc2Br)n(C)c1=O	x	4%	x	x	x	x
O=C1CCCC/C=C\C[C@H](CC(=O)N(CCO)Cc2ccccc2)C(=O)N2CCC[C@@H]2CO1	1%	8%	u	16µM*	-5%	9
CC1(C)COC2(OC1)C(=O)Nc1ccccc12	1%	19%	-11%	2%	1%	14
CCOC(=O)c1cc(-c2ccc(C)cc2)n(CCC(=O)NCc2ccccc2)c1C	x	3%	u	u	x	x
COc1ccc(Cn2c(C(C)C)nc3sc4ccccc4c(=O)c3c2=O)cc1	3%	0%	12µM*	u	4%	u
COCCN1C(=O)c2ccccc2C(C(=O)NCc2ccco2)C1c1c[nH]c2ccccc12 (configuration not stated)	-1%	6%	-12%	-14%	-5%	17
CCCCOc1ccc(CN=C(N)N)cc1Cl	u	0%	1.5µM*	2.3µM*	u	-74*
CCOc1ccccc1Nc1cc(C)c2cccc(C)c2n1	0%	11%	-24%	-5%	-9%	34
CCOc1ccc(C(=O)NC(CC(=O)OC)c2ccc(Cl)cc2)cc1OC (configuration not stated)	x	-12%	x	x	x	x
COc1ccc(CNC(=O)c2ccc(N3CCC4(CC3)CC(c3ccc(Cl)cc3)=NO4)c(NC(=O)c3ccccc3)c2)cc1	11%	-20%	-15%	-12%	9%	-2
CCCC(C)NC(=O)CSCc1coc(-c2ccc(Cl)cc2)n1 (configuration not stated)	x	7%	x	x	x	x
CCc1ccc2oc(C(=O)Nc3ccc(NC(C)=O)cc3)cc(=O)c2c1	x	-2%	x	x	x	x
O=C(c1c[nH]c(C(=O)C(Cl)(Cl)Cl)c1)c1ccc(F)cc1F	-1%	u	13µM*	u	-1%	0
Cc1ccc(NC(=O)c2cc(C)n(-c3ccccc3)c2C)cc1	u	-21%	u	u	u	-83*
N#Cc1ccc(-c2csc(NC(=O)/C=C/c3cccs3)n2)cc1	-18%	-14%	10µM*	13µM*	-17%	-5
